Source: PubChem BioAssay (NCI)
Compounds without any hit were thinned out: in the full panel of roughly 79,000, 15% have a hit. A number with no mark means an inactive call. The source made the active and inactive calls. Cut-off read from the data, not from the text of the source: active = growth inhibition above about 70%; inactive = the rest.

Assays:
[1] = NCI Yeast Anticancer Drug Screen. Data for the rad50 strain (AID 155);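 note: 0% = growth of vehicle-only cultures of the same strain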; details: S. cerevisiae rad50 strain growth inhibition; at 50.0 µM; hits give high values
How it was run: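 Cells are treated with compound, grown, and their growth is then scored against vehicle-only cultures of the same repair-deficient yeast strain.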

[2] = NCI Yeast Anticancer Drug Screen. Data for the sgs1 mgt1 strain (AID 161);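 note: 0% = growth of cultures given vehicle only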; details: S. cerevisiae sgs1 mgt1 strain, at 50.0 µM, hits give high values
How it was run: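 This yeast growth screen uses a strain with defined DNA-repair lesions; compound-treated growth is compared with vehicle-treated growth.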

[3] = NCI Yeast Anticancer Drug Screen. Data for the cln2 rad14 strain (AID 165);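 note: 0% = growth equal to vehicle treated cultures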; details: S. cerevisiae cln2 rad14 strain, at 50.0 µM, hits give high values
How it was run: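 Yeast strain cln2 rad14, bearing defects in cell cycle control and DNA repair, serves as the test system; values reflect growth inhibition compared with vehicle.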

[4] = NCI Yeast Anticancer Drug Screen. Data for the bub3 strain (AID 167); details: S. cerevisiae bub3 mutant strain, at 50.0 µM, hits give high values
How it was run: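 Part of a panel of yeast mutants defective in DNA damage repair or cell cycle regulation. Each strain is grown with compound, and inhibition is calculated relative to solvent-treated cultures.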

[5] = NCI Yeast Anticancer Drug Screen. Data for the mlh1 rad18 strain (AID 175); details: S. cerevisiae mlh1 rad18 strain growth inhibition; at 50.0 µM; hits give high values
How it was run: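 Steps: expose repair-defective yeast to compound; measure growth; express inhibition against vehicle-treated controls.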

Structure (SMILES): Cc1ccc(C(=O)CC(C#N)c2ccccc2)cc1 (stereo not given)
- growth inhibition [1]: 25.6%
- growth inhibition [2]: 13.4%
- growth inhibition [3]: 18.1%
- growth inhibition [4]: 5.55%
- growth inhibition [5]: 12.7%

Structure (SMILES): Cc1nn(-c2ccccc2)c(SC(C)(C)C)c1C=NCCN=Cc1c(C)nn(-c2ccccc2)c1SC(C)(C)C
- growth inhibition [1]: 28.6%
- growth inhibition [2]: 18.2%
- growth inhibition [3]: 24.3%
- growth inhibition [4]: -5.85%
- growth inhibition [5]: 18.8%

Structure (SMILES): COC(=O)c1ccccc1CC1Cc2c(C)ccc(C)c2C1=O (stereo not given)
- growth inhibition [1]: -3.9%
- growth inhibition [2]: 0.15%
- growth inhibition [3]: 3.45%
- growth inhibition [4]: 0.55%
- growth inhibition [5]: 17.8%

Structure (SMILES): O=C(O)C(CCc1ccccn1)c1ccccc1 (stereo not given)
- growth inhibition [1]: -4.2%
- growth inhibition [2]: -26.2%
- growth inhibition [3]: -17.6%
- growth inhibition [4]: -44.4%
- growth inhibition [5]: -0.55%

Structure (SMILES): COc1cc(C2=N/C(=C\C=C\c3ccccc3)C(=O)O2)cc(OC)c1OC
- growth inhibition [1]: 16.8%
- growth inhibition [2]: 21.9%
- growth inhibition [3]: 18.9%
- growth inhibition [4]: 18.8%
- growth inhibition [5]: 16.9%

Structure (SMILES): CC(C)=NNC(=O)COCC(=O)NN=C(C)C
- growth inhibition [1]: 0.25%
- growth inhibition [2]: -1.35%
- growth inhibition [3]: -84.5%
- growth inhibition [4]: -22.9%
- growth inhibition [5]: 1.35%

Structure (SMILES): CCNc1ccc(N=Nc2ccc(-c3ccc(N=Nc4ccc(NCC)c5ccccc45)c(OC)c3)cc2OC)c2ccccc12
- growth inhibition [1]: -1.15%
- growth inhibition [2]: 5.55%
- growth inhibition [3]: 23.3%
- growth inhibition [4]: 26.9%
- growth inhibition [5]: 36%

Structure (SMILES): C=CCc1c(O)c2ccccc2[nH]c1=O
- growth inhibition [1]: -5.35%
- growth inhibition [2]: -25.9%
- growth inhibition [3]: 12.7%
- growth inhibition [4]: 4.45%
- growth inhibition [5]: 1.5%

Structure (SMILES): O=[N+]([O-])c1ccc(/C=C(/c2ccc([N+](=O)[O-])o2)S(=O)(=O)C(Cl)(Cl)Cl)cc1
- growth inhibition [1]: 96.7% (active)
- growth inhibition [2]: 98.3% (active)
- growth inhibition [3]: 97.1% (active)
- growth inhibition [4]: 90.1% (active)
- growth inhibition [5]: 97.8% (active)

Structure (SMILES): O=C(O)C(Br)Cc1cccc([N+](=O)[O-])c1 (stereo not given)
- growth inhibition [1]: 9.4%
- growth inhibition [2]: 10.6%
- growth inhibition [3]: -5.65%
- growth inhibition [4]: 3.45%
- growth inhibition [5]: 17.7%

Structure (SMILES): CC#CC(O)(C(=O)OC1CCC2CCC1N2C)C1CCCC1 (stereo not given)
- growth inhibition [1]: -25.5%
- growth inhibition [2]: -23.3%
- growth inhibition [3]: 6.2%
- growth inhibition [4]: -3.4%
- growth inhibition [5]: -4.65%

Structure (SMILES): C[N+](C)(C)CCOC(=O)c1ccccc1CCl
- growth inhibition [1]: 19.8%
- growth inhibition [2]: 31.6%
- growth inhibition [3]: 50.1%
- growth inhibition [4]: 97.3% (active)
- growth inhibition [5]: -17.1%

Structure (SMILES): Cc1ccc(C2(C)NC(=S)N(NC(N)=S)C2=S)cc1 (stereo not given)
- growth inhibition [1]: 32.3%
- growth inhibition [2]: 7.15%
- growth inhibition [3]: 3.25%
- growth inhibition [4]: 4.65%
- growth inhibition [5]: 21.8%

Structure (SMILES): CC(c1ccccc1)N1OC1(c1ccccc1)c1ccccc1 (stereo not given)
- growth inhibition [1]: 41.5%
- growth inhibition [2]: 57.8%
- growth inhibition [3]: 22.9%
- growth inhibition [4]: 30.6%
- growth inhibition [5]: 90.1% (active)

Structure (SMILES): CC(=[N-])CC(C)=O.O=C(CC(=Nc1ccccc1)c1ccccc1)c1ccccc1.[Cu+]
- growth inhibition [1]: -21.2%
- growth inhibition [2]: 1.6%
- growth inhibition [3]: 29.3%
- growth inhibition [4]: -3.45%
- growth inhibition [5]: 16.2%

Structure (SMILES): O=c1oc2ccccc2c2c1cnn2-c1ccccc1
- growth inhibition [1]: -12.7%
- growth inhibition [2]: -7.85%
- growth inhibition [3]: -5.9%
- growth inhibition [4]: -21.7%
- growth inhibition [5]: -4.45%

Structure (SMILES): N#C/C(=C\N1CC(=O)NC1=S)C(=O)c1ccc2ccccc2c1
- growth inhibition [1]: -20.4%
- growth inhibition [2]: -26.2%
- growth inhibition [3]: 13.5%
- growth inhibition [4]: 3.25%
- growth inhibition [5]: -17.4%

Structure (SMILES): Cc1ccc2c(c1)-c1nc3nnnn3nc1C(C)(C)O2
- growth inhibition [1]: 21%
- growth inhibition [2]: 34%
- growth inhibition [3]: -6.85%
- growth inhibition [4]: 15.1%
- growth inhibition [5]: 26.8%

Structure (SMILES): O=C(O)C1=C(C(=O)O)C2CCCC3C4CCCCC4N(N1)C23 (stereo not given)
- growth inhibition [1]: 20.1%
- growth inhibition [2]: -20.4%
- growth inhibition [3]: 3.9%
- growth inhibition [4]: 1.15%
- growth inhibition [5]: 22.9%

Structure (SMILES): CN(C)C(=S)Oc1cc(Cl)c(Cl)cc1Cl
- growth inhibition [1]: 86.1% (active)
- growth inhibition [2]: 91.3% (active)
- growth inhibition [3]: 81.8% (active)
- growth inhibition [4]: 91.3% (active)
- growth inhibition [5]: 96% (active)

Structure (SMILES): CN(C)Cc1ccccc1C=C(c1ccccc1)c1ccccc1
- growth inhibition [1]: 3.05%
- growth inhibition [2]: -6.2%
- growth inhibition [3]: -37.9%
- growth inhibition [4]: 0.55%
- growth inhibition [5]: -9.8%

Structure (SMILES): C=C(Br)CNCC(=C)Br
- growth inhibition [1]: 2.2%
- growth inhibition [2]: 5%
- growth inhibition [3]: 9.65%
- growth inhibition [4]: 18.2%
- growth inhibition [5]: -18.6%

Structure (SMILES): CCCN1CCc2c([nH]c3cc(OC)ccc23)C1C (stereo not given)
- growth inhibition [1]: 27.9%
- growth inhibition [2]: -5.05%
- growth inhibition [3]: 1.9%
- growth inhibition [4]: 7.35%
- growth inhibition [5]: 3.2%

Structure (SMILES): CSC1(C)C(=O)Nc2cc([N+](=O)[O-])ccc21 (stereo not given)
- growth inhibition [1]: 1.7%
- growth inhibition [2]: 0.6%
- growth inhibition [3]: -14.2%
- growth inhibition [4]: -32.5%
- growth inhibition [5]: -5.55%

Structure (SMILES): CC1(C)C=CC=C(C(=O)O)C=C1
- growth inhibition [1]: -23.1%
- growth inhibition [2]: -34.2%
- growth inhibition [3]: -21.4%
- growth inhibition [4]: -13.7%
- growth inhibition [5]: -14.7%

Structure (SMILES): COc1ccc(/C=C2\CCC(Cc3ccccc3)(CN(C)C)C2=O)cc1 (stereo not given)
- growth inhibition [1]: 19.6%
- growth inhibition [2]: 25.3%
- growth inhibition [3]: 3.7%
- growth inhibition [4]: -11.8%
- growth inhibition [5]: -72.4%

Structure (SMILES): CNCC(SC)c1ccc(O)c(O)c1 (stereo not given)
- growth inhibition [1]: -9.8%
- growth inhibition [2]: -20.4%
- growth inhibition [3]: -15.7%
- growth inhibition [4]: -31%
- growth inhibition [5]: -2.6%

Structure (SMILES): CCOC(=O)C1=CN(C)C=C(Br)C1C#N (stereo not given)
- growth inhibition [1]: -2.2%
- growth inhibition [2]: 4.55%
- growth inhibition [3]: 6.45%
- growth inhibition [4]: 8.1%
- growth inhibition [5]: -4.75%

Structure (SMILES): CC1(C)OC(=O)C=C([O-])O1.CC1(C)OC(=O)C=C([O-])O1.O=c1c(O)c(-c2ccc([O-])cc2[O-])oc2cc(O)cc(O)c12.[Ti+4]
- growth inhibition [1]: -45.6%
- growth inhibition [2]: -29.4%
- growth inhibition [3]: -7.85%
- growth inhibition [4]: -4.55%
- growth inhibition [5]: -16.2%

Structure (SMILES): CCCCCCCCCCCCCCCCOc1ccc(Sc2ccc([N+](=O)[O-])cc2)cc1
- growth inhibition [1]: 44.5%
- growth inhibition [2]: 35.6%
- growth inhibition [3]: -3.9%
- growth inhibition [4]: 13.6%
- growth inhibition [5]: 31.6%

Structure (SMILES): COC(=O)CCc1ccc(C2CO2)cc1 (stereo not given)
- growth inhibition [1]: -1.4%
- growth inhibition [2]: -9.5%
- growth inhibition [3]: -0.2%
- growth inhibition [4]: -11.2%
- growth inhibition [5]: 10.3%

Structure (SMILES): CCC=Nc1ccccc1CO
- growth inhibition [1]: 12.2%
- growth inhibition [2]: -1.05%
- growth inhibition [3]: 30.3%
- growth inhibition [4]: -4%
- growth inhibition [5]: 5.4%

Structure (SMILES): NC(CC1=CS(=O)(=O)c2ccc(Cl)cc21)C(=O)O (stereo not given)
- growth inhibition [1]: 18.4%
- growth inhibition [2]: 4.45%
- growth inhibition [3]: -16.2%
- growth inhibition [4]: 23.8%
- growth inhibition [5]: 23.9%

Structure (SMILES): FC(F)(F)C(Cl)=C(Cl)Cl
- growth inhibition [1]: -1.8%
- growth inhibition [2]: 14.5%
- growth inhibition [3]: 20.1%
- growth inhibition [4]: -13.7%
- growth inhibition [5]: -1.75%

Structure (SMILES): CC(=O)NC1CC(=O)N(c2ccccc2)C1=O (stereo not given)
- growth inhibition [1]: 16.4%
- growth inhibition [2]: 12.2%
- growth inhibition [3]: 5.9%
- growth inhibition [4]: -1.8%
- growth inhibition [5]: -19.1%

Structure (SMILES): COC(=O)C(CCS(=O)(=O)CC(=O)C(=O)Nc1cccc(C(C)=O)c1)C(=O)OC
- growth inhibition [1]: -12.6%
- growth inhibition [2]: -16.1%
- growth inhibition [3]: -17.1%
- growth inhibition [4]: -26.2%
- growth inhibition [5]: -5.95%

Structure (SMILES): O=c1[nH]c(=O)n(C2OC(CO)C(O)C2O)cc1OCCCc1ccccc1 (stereo not given)
- growth inhibition [1]: -23.1%
- growth inhibition [2]: 16.4%
- growth inhibition [3]: 31.2%
- growth inhibition [4]: -5.45%
- growth inhibition [5]: 8.75%

Structure (SMILES): CCc1cccc(C(=O)O)c1N
- growth inhibition [1]: 26.4%
- growth inhibition [2]: 15.7%
- growth inhibition [3]: 3.65%
- growth inhibition [4]: -3.75%
- growth inhibition [5]: 0.9%

Structure (SMILES): CCOC(=O)C(CCC(c1ccc(OC)cc1)c1ccc(OC)cc1)C(=O)OCC
- growth inhibition [1]: 29.7%
- growth inhibition [2]: 10.2%
- growth inhibition [3]: 2.05%
- growth inhibition [4]: 27.6%
- growth inhibition [5]: -18.2%

Structure (SMILES): CC(=O)CC(=O)C1CCC(C(=O)CC(C)=O)CC1 (stereo not given)
- growth inhibition [1]: -3.7%
- growth inhibition [2]: 0.65%
- growth inhibition [3]: -28.1%
- growth inhibition [4]: -0.7%
- growth inhibition [5]: -13.2%
